Measurements: the supplement of paper PMC10849652
Targets with a hit are over-represented here; the source holds about 7,900 in all. About 0.6% of all pairs of compound and target were hits. A number with no mark means an inactive call.

Key:
Assay in all cases: log2 fold change, soluble protein after heating vs DMSO (PISA); higher = thermal stabilisation; K562 cells, 10 uM, 30 min; active = over 0.2 and 3.5 SD of the protein, either way, in both replicates (recomputed)
bafetinib = compound: Cc1ccc(NC(=O)c2ccc(CN3CC[C@H](N(C)C)C3)c(C(F)(F)F)c2)cc1Nc1nccc(-c2cncnc2)n1 [bafetinib]
Summary of the method: (§1)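 Thermal stability values are relative to control samples and come from duplicates. They are expressed as log2 fold changes. For measurement, K562 cells (2×10^6 cells/mL) received 10 μM compound for 30 min, and aliquots were heated for 3 min over 48°C-58°C, pooled, and extracted at 4°C in PBS with 0.5% NP-40. Soluble protein, the supernatant after 21,000xg for 90 min, was quantified by TMTpro 16plex LC-MS/MS with equalised channel sums.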

[1] = compound: Cc1cccc(CC(=O)N2CCc3c2ccc(-c2cn(C)c4ncnc(N)c24)c3F)n1
Summary of the method: as §1

dasatinib = compound: Cc1nc(Nc2ncc(C(=O)Nc3c(C)cccc3Cl)s2)cc(N2CCN(CCO)CC2)n1 [dasatinib]
Summary of the method: as §1

[2] = compound: Cn1cc(-c2ccc3c(c2)CCN3C(=O)Cc2cccc(C(F)(F)F)c2)c2c(N)ncnc21
Summary of the method: as §1

[3] = compound: Cn1cc(-c2ccc3nnc(C(F)(F)c4ccc5ncccc5c4)n3n2)cn1
Summary of the method: as §1

tipifarnib = compound: Cn1cncc1[C@@](N)(c1ccc(Cl)cc1)c1ccc2c(c1)c(-c1cccc(Cl)c1)cc(=O)n2C [tipifarnib]
Summary of the method: as §1

mubritinib = compound: FC(F)(F)c1ccc(/C=C/c2nc(COc3ccc(CCCCn4ccnn4)cc3)co2)cc1 [mubritinib]
Summary of the method: as §1

nilotinib = compound: Cc1cn(-c2cc(NC(=O)c3ccc(C)c(Nc4nccc(-c5cccnc5)n4)c3)cc(C(F)(F)F)c2)cn1 [nilotinib]
Summary of the method: as §1

[4] = compound: Cc1nc(Nc2n[nH]c3c2CN(C(=O)N[C@H](CN(C)C)c2ccccc2)C3(C)C)c2sccc2n1
Summary of the method: as §1

[5] = compound: Cc1ncc(-c2ccnc(Nc3ccc(S(C)(=O)=O)cc3)n2)n1C(C)C
Summary of the method: as §1

UniProt P17544, sequence (P17544 whole entry, looked up): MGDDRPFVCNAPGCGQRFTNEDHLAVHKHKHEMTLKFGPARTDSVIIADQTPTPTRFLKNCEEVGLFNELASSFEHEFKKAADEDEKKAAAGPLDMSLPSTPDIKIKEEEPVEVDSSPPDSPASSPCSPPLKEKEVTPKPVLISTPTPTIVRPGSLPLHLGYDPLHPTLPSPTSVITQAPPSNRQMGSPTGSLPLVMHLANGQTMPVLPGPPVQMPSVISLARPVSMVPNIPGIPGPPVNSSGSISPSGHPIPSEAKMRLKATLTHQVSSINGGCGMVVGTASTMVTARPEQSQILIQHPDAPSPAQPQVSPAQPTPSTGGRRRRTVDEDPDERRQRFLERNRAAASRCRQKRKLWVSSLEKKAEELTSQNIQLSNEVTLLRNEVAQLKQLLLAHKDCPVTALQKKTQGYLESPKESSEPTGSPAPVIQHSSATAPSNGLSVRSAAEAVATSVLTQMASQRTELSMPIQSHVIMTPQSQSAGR
UniProt Q99758, sequence (Q99758 whole entry, looked up): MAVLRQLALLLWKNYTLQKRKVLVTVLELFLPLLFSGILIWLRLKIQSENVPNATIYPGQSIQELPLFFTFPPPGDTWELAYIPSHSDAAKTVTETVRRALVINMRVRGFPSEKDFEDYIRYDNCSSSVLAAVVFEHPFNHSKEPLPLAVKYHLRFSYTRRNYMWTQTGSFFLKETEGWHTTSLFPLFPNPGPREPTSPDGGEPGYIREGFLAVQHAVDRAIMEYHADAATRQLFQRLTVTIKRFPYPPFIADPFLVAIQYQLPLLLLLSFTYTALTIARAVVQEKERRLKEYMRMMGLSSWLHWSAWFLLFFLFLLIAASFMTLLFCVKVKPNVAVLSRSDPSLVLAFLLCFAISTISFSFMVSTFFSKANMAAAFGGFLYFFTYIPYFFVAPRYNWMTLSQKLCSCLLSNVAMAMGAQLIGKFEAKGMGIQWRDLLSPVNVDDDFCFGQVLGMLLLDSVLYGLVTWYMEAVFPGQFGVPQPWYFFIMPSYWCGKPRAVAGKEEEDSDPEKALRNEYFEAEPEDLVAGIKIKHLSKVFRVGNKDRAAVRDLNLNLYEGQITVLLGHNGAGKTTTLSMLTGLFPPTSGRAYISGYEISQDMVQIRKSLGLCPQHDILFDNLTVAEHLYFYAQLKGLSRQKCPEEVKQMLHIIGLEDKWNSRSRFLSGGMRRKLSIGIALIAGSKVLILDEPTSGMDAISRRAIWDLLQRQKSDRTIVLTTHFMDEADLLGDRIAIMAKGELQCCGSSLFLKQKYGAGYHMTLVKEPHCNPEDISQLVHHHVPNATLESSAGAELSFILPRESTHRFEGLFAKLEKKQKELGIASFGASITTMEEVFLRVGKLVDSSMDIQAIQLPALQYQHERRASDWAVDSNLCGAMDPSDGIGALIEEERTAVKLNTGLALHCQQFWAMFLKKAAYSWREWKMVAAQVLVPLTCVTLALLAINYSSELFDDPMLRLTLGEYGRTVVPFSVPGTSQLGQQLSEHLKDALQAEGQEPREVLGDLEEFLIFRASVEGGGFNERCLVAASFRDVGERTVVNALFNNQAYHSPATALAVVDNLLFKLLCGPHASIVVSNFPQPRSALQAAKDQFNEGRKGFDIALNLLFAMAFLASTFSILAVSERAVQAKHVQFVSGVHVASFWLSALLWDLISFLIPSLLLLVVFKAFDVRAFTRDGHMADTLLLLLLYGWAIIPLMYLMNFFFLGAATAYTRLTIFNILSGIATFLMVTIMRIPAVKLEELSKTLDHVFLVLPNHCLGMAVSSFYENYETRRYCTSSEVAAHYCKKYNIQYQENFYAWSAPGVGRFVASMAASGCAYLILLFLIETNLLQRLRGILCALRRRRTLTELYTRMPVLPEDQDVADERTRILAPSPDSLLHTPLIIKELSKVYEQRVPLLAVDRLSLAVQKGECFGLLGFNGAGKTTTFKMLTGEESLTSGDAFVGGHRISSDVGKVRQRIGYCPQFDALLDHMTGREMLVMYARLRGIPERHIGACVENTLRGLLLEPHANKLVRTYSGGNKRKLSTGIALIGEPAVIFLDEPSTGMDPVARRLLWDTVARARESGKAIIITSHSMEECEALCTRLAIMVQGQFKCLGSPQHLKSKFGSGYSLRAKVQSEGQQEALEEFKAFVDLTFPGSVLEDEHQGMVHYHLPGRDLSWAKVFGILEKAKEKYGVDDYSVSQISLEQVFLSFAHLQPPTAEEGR
UniProt Q9H7T9, sequence (Q9H7T9 whole entry, looked up): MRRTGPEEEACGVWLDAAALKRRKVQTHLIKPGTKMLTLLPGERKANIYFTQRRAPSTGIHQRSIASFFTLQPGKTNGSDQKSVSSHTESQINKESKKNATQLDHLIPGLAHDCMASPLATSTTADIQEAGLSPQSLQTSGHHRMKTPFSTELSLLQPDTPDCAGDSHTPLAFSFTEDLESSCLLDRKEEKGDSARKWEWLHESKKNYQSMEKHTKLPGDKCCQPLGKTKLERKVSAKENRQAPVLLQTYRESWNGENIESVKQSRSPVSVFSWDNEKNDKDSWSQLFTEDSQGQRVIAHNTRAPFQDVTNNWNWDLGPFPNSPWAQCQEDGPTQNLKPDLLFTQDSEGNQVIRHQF
UniProt Q8WV93, sequence (Q8WV93 whole entry, looked up): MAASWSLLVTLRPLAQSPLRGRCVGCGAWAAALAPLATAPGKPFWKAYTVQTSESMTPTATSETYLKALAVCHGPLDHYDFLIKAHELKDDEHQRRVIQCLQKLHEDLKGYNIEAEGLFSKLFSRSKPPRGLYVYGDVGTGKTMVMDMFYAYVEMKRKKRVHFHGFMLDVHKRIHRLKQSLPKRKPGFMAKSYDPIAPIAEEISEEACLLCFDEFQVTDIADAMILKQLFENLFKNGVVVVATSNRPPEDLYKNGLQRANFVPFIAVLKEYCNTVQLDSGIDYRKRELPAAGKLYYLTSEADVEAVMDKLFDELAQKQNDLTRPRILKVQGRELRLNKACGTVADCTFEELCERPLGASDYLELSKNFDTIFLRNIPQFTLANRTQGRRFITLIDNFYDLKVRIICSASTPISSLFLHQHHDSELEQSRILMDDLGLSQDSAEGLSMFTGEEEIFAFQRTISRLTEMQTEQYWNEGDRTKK
UniProt Q9NXW9, sequence (Q9NXW9 whole entry, looked up): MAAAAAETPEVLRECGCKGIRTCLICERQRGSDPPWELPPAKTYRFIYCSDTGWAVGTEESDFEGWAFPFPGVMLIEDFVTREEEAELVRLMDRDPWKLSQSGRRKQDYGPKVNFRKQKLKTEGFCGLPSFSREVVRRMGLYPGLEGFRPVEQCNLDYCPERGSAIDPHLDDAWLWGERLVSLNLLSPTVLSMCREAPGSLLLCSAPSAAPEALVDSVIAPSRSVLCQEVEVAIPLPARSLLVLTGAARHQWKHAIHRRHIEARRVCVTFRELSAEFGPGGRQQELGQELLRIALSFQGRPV
UniProt Q96P47, sequence (Q96P47 whole entry, looked up): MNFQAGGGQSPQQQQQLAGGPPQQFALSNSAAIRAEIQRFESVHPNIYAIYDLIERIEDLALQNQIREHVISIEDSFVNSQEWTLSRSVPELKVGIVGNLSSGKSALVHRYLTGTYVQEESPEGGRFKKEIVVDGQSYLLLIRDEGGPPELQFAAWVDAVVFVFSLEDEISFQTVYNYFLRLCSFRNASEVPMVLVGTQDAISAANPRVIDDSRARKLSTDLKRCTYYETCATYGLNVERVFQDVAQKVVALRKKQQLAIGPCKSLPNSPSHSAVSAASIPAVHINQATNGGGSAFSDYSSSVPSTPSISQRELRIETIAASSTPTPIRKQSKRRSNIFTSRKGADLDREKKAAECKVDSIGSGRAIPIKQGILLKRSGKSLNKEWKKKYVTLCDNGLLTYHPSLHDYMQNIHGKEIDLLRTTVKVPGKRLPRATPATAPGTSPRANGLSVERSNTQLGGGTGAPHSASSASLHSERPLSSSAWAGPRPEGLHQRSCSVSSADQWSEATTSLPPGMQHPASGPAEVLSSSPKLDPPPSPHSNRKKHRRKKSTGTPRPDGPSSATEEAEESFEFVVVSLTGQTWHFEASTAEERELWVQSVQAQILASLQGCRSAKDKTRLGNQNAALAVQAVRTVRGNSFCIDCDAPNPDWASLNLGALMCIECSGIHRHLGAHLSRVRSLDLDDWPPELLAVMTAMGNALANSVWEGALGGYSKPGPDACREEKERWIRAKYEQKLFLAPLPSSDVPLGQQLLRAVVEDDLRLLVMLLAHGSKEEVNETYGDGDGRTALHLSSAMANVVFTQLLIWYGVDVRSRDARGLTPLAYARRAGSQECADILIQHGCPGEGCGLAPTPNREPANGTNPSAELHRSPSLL
UniProt P25440, sequence (P25440 whole entry, looked up): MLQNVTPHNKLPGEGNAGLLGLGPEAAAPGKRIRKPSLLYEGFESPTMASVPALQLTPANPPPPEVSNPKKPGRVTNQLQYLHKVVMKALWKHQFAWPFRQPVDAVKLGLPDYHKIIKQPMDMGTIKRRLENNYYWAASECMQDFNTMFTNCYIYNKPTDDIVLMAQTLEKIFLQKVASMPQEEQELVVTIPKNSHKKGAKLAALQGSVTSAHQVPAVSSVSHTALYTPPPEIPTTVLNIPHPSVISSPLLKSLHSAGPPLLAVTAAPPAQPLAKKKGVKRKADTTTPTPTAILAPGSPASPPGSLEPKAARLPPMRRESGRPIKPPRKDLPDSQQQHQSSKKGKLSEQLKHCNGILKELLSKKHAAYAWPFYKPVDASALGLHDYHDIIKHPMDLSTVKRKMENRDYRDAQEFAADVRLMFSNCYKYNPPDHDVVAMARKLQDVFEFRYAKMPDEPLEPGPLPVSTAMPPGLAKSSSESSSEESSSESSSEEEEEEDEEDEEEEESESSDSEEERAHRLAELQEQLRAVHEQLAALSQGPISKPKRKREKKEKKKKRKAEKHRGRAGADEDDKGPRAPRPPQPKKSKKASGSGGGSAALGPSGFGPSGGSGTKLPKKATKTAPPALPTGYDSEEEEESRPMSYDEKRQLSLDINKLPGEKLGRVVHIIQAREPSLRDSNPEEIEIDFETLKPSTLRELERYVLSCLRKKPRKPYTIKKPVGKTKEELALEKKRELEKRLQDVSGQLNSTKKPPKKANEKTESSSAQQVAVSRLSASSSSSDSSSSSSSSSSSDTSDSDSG

Target	log2 fold change (bafetinib)	log2 fold change [1]	log2 fold change (dasatinib)	log2 fold change [2]	log2 fold change [3]	log2 fold change (tipifarnib)	log2 fold change (mubritinib)	log2 fold change (nilotinib)	log2 fold change [4]	log2 fold change [5]
ALKBH4 (UniProt Q9NXW9)	0.038	0.087	0	-0.022	0.017	-0.001	-0.122			
BRAF, A0A2R8Y8E0					0.052		0.113	-0.419	0.112	-0.236
AP4S1 (UniProt Q9Y587)	0.068		-0.036	-0.103		0.076	-0.013	-0.015	-0.016	0.072
BRD2 isoform 2 (UniProt P25440)	0.136	0.476	-0.32	0.11		-0.171				
ACVR1 (UniProt Q04771)		-0.068	0.041	0.029		-0.006	-0.124			
ARMC8 isoform 6 (UniProt Q8IUR7)	-0.012							-0.034	-0.079	-0.052
BRAF (UniProt P15056)	0.067	0.019		0.03	0.01	-0.034	-0.059		-0.099	-0.014
BAIAP2 isoform 4 (UniProt Q9UQB8)				-0.018						
AARSD1 (UniProt Q9BTE6)	0.142		-0.606	0.121		-0.19	0.066	0.029	-0.078	-0.012
BRD8 isoform 2 (UniProt Q9H0E9)	-0.057	0.064	-0.136	-0.022	-0.038	-0.038				
AUNIP isoform 2 (UniProt Q9H7T9)			-0.284	-0.006		-0.844 (active)				
ATXN7L3 isoform 2 (UniProt Q14CW9)	-0.123				0.03		0.086	0.024	0.043	-0.054
ANGEL1 (UniProt Q9UNK9)	0.015				-0.063					
ARL4A (UniProt P40617)	0.145						0.078			
ACOX3 (UniProt O15254)	0.053			-0.009		0.272	-0.241	0.159	-0.028	0.107
ADD1 isoform 4 (UniProt P35611)	-0.034	0.033		0.114						
AZI2 (UniProt Q9H6S1)	-0.049				0.105			0.179	0.481	0.099

Target	log2 fold change (bafetinib)	log2 fold change [1]	log2 fold change (dasatinib)	log2 fold change [2]	log2 fold change [3]	log2 fold change (tipifarnib)	log2 fold change (mubritinib)	log2 fold change (nilotinib)	log2 fold change [4]	log2 fold change [5]
APAF1 (UniProt O14727)		0.042	-0.121	-0.122	-0.016	-0.152	-0.032	-0.058	-0.015	-0.268
ARHGAP4 isoform 2 (UniProt P98171)	0.709 (active)		-0.097	-0.06	-0.046	0.161	-0.164	-0.137	0.436	-0.174
BAP18 isoform 3 (UniProt Q8IXM2)		-0.182					0.117			
AFG1L (UniProt Q8WV93)	-0.041		-0.023	0.077	0.109	0.19	0.031	-0.061	-0.048	0.043
AFDN isoform 1 (UniProt P55196)	-0.053	-0.077	-0.152	-0.027	0.07		0.031			
ABCA3 (UniProt Q99758)	0.164	-0.053	-0.027	-0.022	0.019	0.058				
ATF7 isoform 6 (UniProt P17544)	0.02		0.504 (active)	0.055	-0.266	0	0.018	-0.026	-0.081	-0.019
BDH2 (UniProt Q9BUT1)	0.114	0.069	0.031	0.063	-0.032	0.017	0.274			
ADD2 isoform 9 (UniProt P35612)	0.021				-0.002	0.149	-0.125			
AGAP3 isoform 4 (UniProt Q96P47)	-0.144			-0.077	-0.082	-0.012	-0.156	0.138	-0.016	-0.049
ACTR3B (UniProt Q9P1U1)		0.035			-0.051	0.129		0.036	-0.082	-0.001
ALDH2 isoform 2 (UniProt P05091)	-0.029	-0.124			0.244	0.015				
AIF1 (UniProt P55008)	0.035				0.153	0.051				
BRMS1 (UniProt Q9HCU9)		0.029	0.035				0.179			
AP2M1 (UniProt C9JTK4)	-0.174		0.029	-0.17			0.08	-0.02	0.212	-0.161
APOBEC3G (UniProt Q9HC16)	-0.016		0.075		-0.042	-0.012	0.03	0.028	0.079	0.028
